One may read the AC50 as the midpoint of the concentration-response curve, whichever way the signal moves.

This passage reports outcome and AC50 results from PubChem BioAssay (EPA / NIEHS).

Experiment [1] in a line: ATG_M_61_CIS: Attagene CIS-FACTORIAL HepG2 Assay for M61 Transcription Factor (Internal Marker) (AID 2282937). Conditions: HepG2 Attagene CIS-FACTORIAL M61 internal marker reporter; actives raise or lower the signal. In short, it runs like this:
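Human liver HepG2, transient MRTU transfection (cis promoter elements), 24 h compound. Total RNA → oligo(dT) RT → PCR → FAM label → HpaI → CE. Internal background marker; bidirectional fitting, DMSO = baseline.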

Experiment [2] is described as follows: ATG_EGR_CIS: Attagene CIS-FACTORIAL HepG2 Assay for human Early Growth Response 1 (EGR1) (AID 2282938). The conditions noted are these: HepG2 Attagene CIS-FACTORIAL EGR reporter mRNA; actives raise or lower the signal. In short, it runs like this:
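Transient transfection of human HepG2 with multiple cis-regulated reporter units, chemical exposure 24 h, total RNA isolated. Reverse transcription, PCR, fluorescent labelling and capillary electrophoresis quantify reporter transcripts; activity fitted bidirectionally against DMSO.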

Experiment [3] can be described thus: ATG_M_19_CIS: Attagene CIS-FACTORIAL HepG2 Assay for M19 Transcription Factor (Internal Marker) (AID 2282939). The conditions noted are these: HepG2 Attagene CIS-FACTORIAL M19 internal marker reporter; actives raise or lower the signal. In short, it runs like this:
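Readout: fluorescent reporter-transcript fragments by capillary electrophoresis after RT-PCR. Human HepG2 liver cells carried transfected MRTU constructs reporting endogenous transcription-factor activity; exposure 24 h. Gain or loss of signal fitted relative to DMSO.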

A short description of experiment [4]: ATG_ERE_CIS: Attagene CIS-FACTORIAL HepG2 Assay for Estrogen Response Element (ERE) (AID 2282940). Conditions: HepG2 ERE cis-reporter, Attagene RNA transcript; actives raise or lower the signal. Put shortly:
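Readout: reporter mRNA induction by RT-PCR, FAM-labelled primer extension, HpaI digestion and capillary electrophoresis, 24 h after dosing transfected HepG2 cells. Endogenous transcription factors act on cis-element-regulated reporters. Gain or loss fitted against DMSO.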

A short description of experiment [5]: ATG_Ets_CIS: Attagene CIS-FACTORIAL HepG2 Assay for human Erythroblast Transformation Specific (ETS) (AID 2282941). The conditions noted are these: HepG2 ETS cis-reporter transcription, actives raise or lower the signal. In short, it runs like this:
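After transient cis-reporter transfection, HepG2 cells receive test chemical for 24 h. Reporter mRNA levels, measured by RT-PCR and capillary electrophoresis fluorescence, are analysed bidirectionally relative to the DMSO baseline.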

The target in experiment [6] is Hepatocyte nuclear factor 3-beta (Homo sapiens) (UniProt Q9Y261). As to the kind of experiment: ATG_FoxA2_CIS: Attagene CIS-FACTORIAL HepG2 Assay for human Forkhead box A2 (FOXA2) (AID 2282942). The conditions noted are these: HepG2 cis-reporter transcription factor activity, 24 h; actives raise or lower the signal. In short, it runs like this:
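Transient MRTU transfection of HepG2 liver cells; 24 h treatment; total RNA → oligo(dT) RT → PCR → FAM primer extension → HpaI cut → CE. Bidirectional fit vs DMSO.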

Experiment [7] can be described thus: ATG_FoxO_CIS: Attagene CIS-FACTORIAL HepG2 Assay for human Forkhead box O (FoxO) (AID 2282943). The conditions noted are these: HepG2 Attagene cis-reporter, FoxO element, mRNA; actives raise or lower the signal. Put shortly:
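Transfected HepG2 reporter cells exposed to test chemical for 24 h; reporter RNA measured by reverse transcription, PCR and fluorescent capillary electrophoresis; curves fitted for increases and decreases against DMSO.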

A short description of experiment [8]: ATG_GATA_CIS: Attagene CIS-FACTORIAL HepG2 Assay for human GATA Binding Protein (AID 2282944). Conditions: HepG2 GATA cis-element reporter, Attagene multiplex mRNA; actives raise or lower the signal. In short, it runs like this: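 Read-out: fluorescent reporter mRNA fragments resolved by capillary electrophoresis after RT-PCR. Human liver HepG2 cells carried transiently transfected cis-regulated reporter constructs; chemicals incubated 24 h; gain or loss of signal fitted relative to DMSO.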

Experiment [9] can be described thus: ATG_GLI_CIS: Attagene CIS-FACTORIAL HepG2 Assay for human Zinc Finger Protein GLI1 (AID 2282945). Conditions: HepG2, Attagene cis-factorial reporter mRNA, GLI element; actives raise or lower the signal. Put shortly:
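Transiently transfected HepG2 cells report endogenous transcription factor activity via cis-element-driven reporter units. After 24 h compound exposure, reporter mRNA was measured by RT-PCR with capillary electrophoresis; bidirectional fitting against DMSO baseline.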

Experiment [10] in a line: ATG_GRE_CIS: Attagene CIS-FACTORIAL HepG2 Assay for human Glucocorticoid Response Elements (GRE) (AID 2282947). The conditions noted are these: HepG2 GRE cis-reporter, Attagene multiplex mRNA; actives raise or lower the signal. Put shortly:
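Transiently transfected HepG2 cells carrying GRE cis-reporter units (endogenous TF activity) dosed 24 h; reporter mRNA quantified by RT-PCR, 6-FAM labelling, HpaI digestion and capillary electrophoresis. Bidirectional fit versus DMSO baseline.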

The nature of experiment [11]: ATG_ISRE_CIS: Attagene CIS-FACTORIAL HepG2 Assay for human Interferon Regulatory Factor 1 (IRF1) binding to an Interferon-Stimulated Response Element (ISRE) (AID 2282948). Conditions: HepG2 ISRE cis-reporter (Attagene), mRNA transcription readout; actives raise or lower the signal. In short, it runs like this:
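Quantitation relies on labelled RT-PCR fragments separated by capillary electrophoresis. Human HepG2 cells bearing cis-promoter reporter constructs were treated 24 h; DMSO served as baseline for bidirectional fitting.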

Experiment [12] is described as follows: ATG_M_32_CIS: Attagene CIS-FACTORIAL HepG2 Assay for M32 Transcription Factor (Internal Marker) (AID 2282949).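 Further: background control marker of the multiplexed CIS panel rather than a real target.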 The conditions noted are these: HepG2 Attagene cis-factorial M32 reporter, mRNA; actives raise or lower the signal. Put shortly:
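Fluorescent capillary electrophoresis peaks of HpaI-digested, FAM-labelled RT-PCR reporter products give the signal. Source: transiently transfected human liver HepG2 cells, 24 h after chemical dosing; bidirectional fitting against DMSO.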

A short description of experiment [13]: ATG_M_06_CIS: Attagene CIS-FACTORIAL HepG2 Assay for M06 Transcription Factor (Internal Marker) (AID 2282950). The conditions noted are these: HepG2 Attagene CIS-FACTORIAL M06 internal marker reporter; actives raise or lower the signal. In short, it runs like this: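 Terse: HepG2, transient MRTU transfection (FuGene 6), 24 h dosing; total RNA, oligo(dT) RT, PCR, FAM label, HpaI cut, capillary electrophoresis; bidirectional fit vs DMSO baseline; background-control endpoint.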

In experiment [14] the target is Hepatocyte nuclear factor 6 (Homo sapiens) (UniProt Q9UBC0). As to the kind of experiment: ATG_HNF6_CIS: Attagene CIS-FACTORIAL HepG2 Assay for human Hepatocyte Nuclear Factor 6 (HNF6) (AID 2282952). The conditions noted are these: HepG2 Attagene cis-factorial HNF6 reporter transcription; actives raise or lower the signal. Put shortly: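 HepG2, transient MRTU transfection (cis promoters); 24 h chemical exposure; total RNA → oligo(dT) RT → PCR → 6-FAM labelling → HpaI cut → CE; bidirectional fit vs DMSO.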

A short description of experiment [15]: ATG_MRE_CIS: Attagene CIS-FACTORIAL HepG2 Assay for human Metal Responsive Element (MRE) (AID 2282954). Conditions: HepG2 MRE cis-reporter transcription, Attagene multiplex; actives raise or lower the signal. Put shortly:
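HepG2 cells transiently transfected with cis-element-driven reporter units; mRNA measured 24 h after dosing. Reporter transcripts quantified by RT-PCR, FAM labelling, HpaI digestion and capillary electrophoresis; bidirectional fit versus DMSO.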

Experiment [16] in a line: ATG_PBREM_CIS: Attagene CIS-FACTORIAL HepG2 Assay for human Phenobarbital-responsive Enhancer Module (PBREM) (AID 2282955). Conditions: HepG2 PBREM cis-reporter, Attagene multiplexed transcription; actives raise or lower the signal. In short, it runs like this: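 Endogenous transcription factors in human liver HepG2 cells drive a PBREM cis-element reporter, whose transcript level after 24 h treatment is quantified by RT-PCR with capillary electrophoresis; activity fitted in both directions against DMSO.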

A short description of experiment [17]: ATG_E_Box_CIS: Attagene CIS-FACTORIAL HepG2 Assay for human Enhancer Box (E-box) (AID 2282936). The conditions noted are these: HepG2 E-box cis-reporter transcription, actives raise or lower the signal. In short, it runs like this: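 HepG2 cells transiently transfected with multiplexed cis-element reporter units, dosed 24 h; reporter mRNA quantified by RT-PCR, 6-FAM labelling, HpaI digestion and capillary electrophoresis. E-box (USF1) signal fitted bidirectionally vs DMSO.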

Experiment [18] deals with Hypoxia-inducible factor 1-alpha (Homo sapiens) (UniProt Q16665). As to the kind of experiment: ATG_HIF1a_CIS: Attagene CIS-FACTORIAL HepG2 Assay for human Hypoxia Inducible Factor 1 (HIF1A) (AID 2282951). The conditions noted are these: HepG2 Attagene cis-factorial HIF1a reporter transcription; actives raise or lower the signal. Put shortly: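 Transient MRTU transfection of human HepG2 liver cells, 24 h compound treatment, then total RNA isolation, oligo(dT) reverse transcription, PCR amplification, fluorescent labelling and capillary electrophoresis of reporter fragments. Gain or loss relative to DMSO.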

The target of experiment [19] is Heat shock factor protein 1 (Homo sapiens) (UniProt Q00613). Nature of the experiment: ATG_HSE_CIS: Attagene CIS-FACTORIAL HepG2 Assay for human Heat Shock Transcription Factor 1 (HSE) (AID 2282953). Conditions: HepG2 HSE cis-reporter, Attagene RNA transcription; actives raise or lower the signal. In short, it runs like this: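 Read-out: fluorescence of reporter-specific RT-PCR fragments separated by capillary electrophoresis. HepG2 carrying transfected cis-element reporter units; 24 h dosing; activity fitted in both directions relative to DMSO baseline.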

In experiment [20] the target is Bile acid receptor (Homo sapiens) (UniProt Q96RI1). Nature of the experiment: ATG_IR1_CIS: Attagene CIS-FACTORIAL HepG2 Assay for human Nuclear Receptor Subfamily 1 Group H Member 4 (NR1H4), IR1 submotif (AID 2282946). Conditions: IR1 reporter transcription, actives raise or lower the signal. In short, it runs like this:
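HepG2 cells transiently transfected with multiple cis-promoter-driven reporter units to measure endogenous transcription factor activity; 24 h exposure. Reporter mRNA read by RT-PCR, FAM labelling, HpaI digestion and capillary electrophoresis. Bidirectional fit versus DMSO.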

SMILES strings stand for the structures. Activity calls are given as the source filed them. How the source made its calls: active means hit-call score of the fitted dose curve at least 0.9, where 1 is the maximum; inactive means score below 0.9.

Hypoxia-inducible factor 1-alpha (Homo sapiens), sequence (Q16665 whole entry, looked up, the tested form may be a part): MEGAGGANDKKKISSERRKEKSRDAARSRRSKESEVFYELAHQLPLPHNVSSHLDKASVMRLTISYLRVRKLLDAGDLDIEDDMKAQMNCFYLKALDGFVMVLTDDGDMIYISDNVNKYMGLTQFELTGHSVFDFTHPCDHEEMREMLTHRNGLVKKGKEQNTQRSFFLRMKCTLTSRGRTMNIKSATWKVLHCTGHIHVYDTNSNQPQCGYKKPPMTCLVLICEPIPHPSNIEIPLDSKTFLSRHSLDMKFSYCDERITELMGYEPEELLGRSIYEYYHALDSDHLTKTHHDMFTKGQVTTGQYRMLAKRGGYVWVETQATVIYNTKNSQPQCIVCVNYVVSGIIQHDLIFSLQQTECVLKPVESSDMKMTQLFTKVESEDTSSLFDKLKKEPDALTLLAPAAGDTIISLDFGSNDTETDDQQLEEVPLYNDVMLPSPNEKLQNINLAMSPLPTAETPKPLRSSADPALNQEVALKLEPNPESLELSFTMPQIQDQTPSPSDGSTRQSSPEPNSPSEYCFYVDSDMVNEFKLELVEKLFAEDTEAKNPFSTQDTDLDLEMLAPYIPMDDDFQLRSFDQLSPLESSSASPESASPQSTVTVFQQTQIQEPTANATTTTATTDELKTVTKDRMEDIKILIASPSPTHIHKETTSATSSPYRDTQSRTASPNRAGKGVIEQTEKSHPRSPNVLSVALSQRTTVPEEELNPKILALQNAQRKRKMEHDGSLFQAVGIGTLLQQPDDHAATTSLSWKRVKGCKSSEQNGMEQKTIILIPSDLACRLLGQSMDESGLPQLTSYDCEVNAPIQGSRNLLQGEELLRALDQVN
Hepatocyte nuclear factor 6 (Homo sapiens), sequence (Q9UBC0 whole entry, looked up): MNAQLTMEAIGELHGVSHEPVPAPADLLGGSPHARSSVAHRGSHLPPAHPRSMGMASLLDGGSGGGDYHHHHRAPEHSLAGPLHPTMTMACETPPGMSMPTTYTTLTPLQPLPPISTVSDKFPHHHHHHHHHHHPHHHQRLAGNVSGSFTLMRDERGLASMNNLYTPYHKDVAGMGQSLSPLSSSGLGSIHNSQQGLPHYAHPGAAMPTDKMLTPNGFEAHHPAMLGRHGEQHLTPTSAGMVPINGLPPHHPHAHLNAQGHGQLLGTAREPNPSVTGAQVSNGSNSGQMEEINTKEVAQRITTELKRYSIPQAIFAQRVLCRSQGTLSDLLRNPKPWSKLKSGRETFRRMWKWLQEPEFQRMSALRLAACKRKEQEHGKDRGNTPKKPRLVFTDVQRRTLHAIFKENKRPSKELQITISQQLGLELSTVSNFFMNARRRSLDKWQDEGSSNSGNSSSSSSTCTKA
Hepatocyte nuclear factor 3-beta (Homo sapiens), sequence (Q9Y261 whole entry, looked up): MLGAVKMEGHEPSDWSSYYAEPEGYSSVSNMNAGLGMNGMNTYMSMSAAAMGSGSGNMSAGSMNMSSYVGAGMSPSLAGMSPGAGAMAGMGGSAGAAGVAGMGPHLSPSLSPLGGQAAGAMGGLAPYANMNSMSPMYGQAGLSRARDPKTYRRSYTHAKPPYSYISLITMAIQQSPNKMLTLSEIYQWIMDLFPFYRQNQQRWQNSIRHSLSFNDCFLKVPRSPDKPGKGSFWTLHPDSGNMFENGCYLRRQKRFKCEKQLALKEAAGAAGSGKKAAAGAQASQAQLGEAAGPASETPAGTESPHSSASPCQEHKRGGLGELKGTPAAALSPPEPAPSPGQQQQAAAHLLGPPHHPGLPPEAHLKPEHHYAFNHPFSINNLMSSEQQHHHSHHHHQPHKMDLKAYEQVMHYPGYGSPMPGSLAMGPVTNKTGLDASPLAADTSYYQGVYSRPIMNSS
Heat shock factor protein 1 (Homo sapiens), sequence (Q00613 whole entry, looked up, the tested form may be a part): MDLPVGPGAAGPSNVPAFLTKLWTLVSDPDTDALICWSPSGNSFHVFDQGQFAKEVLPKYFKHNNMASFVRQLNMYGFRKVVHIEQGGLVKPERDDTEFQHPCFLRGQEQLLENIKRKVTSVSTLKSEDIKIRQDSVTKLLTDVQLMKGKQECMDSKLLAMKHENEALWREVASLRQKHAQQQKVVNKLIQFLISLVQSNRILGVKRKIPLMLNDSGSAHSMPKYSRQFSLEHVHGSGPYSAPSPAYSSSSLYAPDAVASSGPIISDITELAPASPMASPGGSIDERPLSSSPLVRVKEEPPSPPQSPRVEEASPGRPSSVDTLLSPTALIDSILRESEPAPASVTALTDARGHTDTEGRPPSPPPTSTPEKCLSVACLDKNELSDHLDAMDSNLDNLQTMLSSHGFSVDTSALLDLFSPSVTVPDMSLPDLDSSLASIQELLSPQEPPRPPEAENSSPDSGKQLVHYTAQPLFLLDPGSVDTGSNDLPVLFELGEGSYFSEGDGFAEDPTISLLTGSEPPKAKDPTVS
Bile acid receptor (Homo sapiens), sequence (Q96RI1 whole entry, looked up): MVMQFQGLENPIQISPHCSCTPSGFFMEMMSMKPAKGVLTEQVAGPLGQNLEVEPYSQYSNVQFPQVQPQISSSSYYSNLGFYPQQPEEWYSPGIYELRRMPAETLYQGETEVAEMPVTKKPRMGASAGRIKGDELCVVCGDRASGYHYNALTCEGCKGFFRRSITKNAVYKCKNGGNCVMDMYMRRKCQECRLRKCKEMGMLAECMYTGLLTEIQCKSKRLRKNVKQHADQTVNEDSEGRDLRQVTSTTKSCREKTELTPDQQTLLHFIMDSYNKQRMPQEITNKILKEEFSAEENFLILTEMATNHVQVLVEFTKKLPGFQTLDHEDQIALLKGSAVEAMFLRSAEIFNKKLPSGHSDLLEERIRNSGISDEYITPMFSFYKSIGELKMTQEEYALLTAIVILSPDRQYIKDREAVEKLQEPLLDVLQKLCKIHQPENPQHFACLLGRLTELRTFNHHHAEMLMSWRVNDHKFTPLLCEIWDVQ

Turning to `Cn1cnc([N+](=O)[O-])c1Sc1ncnc2nc[nH]c12`, the call in experiment [1], in experiment [2], in experiment [3], in [5], in experiment [6] and in experiment [7] was inactive. Also, the outcome in [8], in experiment [9], in experiment [10], in [12], in experiment [13] and in experiment [14] was inactive. Further, the call in experiment [15] and in experiment [16] was inactive. Moreover, the concentration at half-maximal activity (AC50) in experiment [4] is 29 µM (active); in experiment [11], 63.3 µM (active).

Consider `CCCCCCc1ccc(O)cc1O`, for which the result in experiment [17], in experiment [1], in experiment [3], in experiment [5], in [6] and in experiment [7] was inactive. Moreover, the call in experiment [8], in experiment [9], in [10], in [13], in [14] and in experiment [19] was inactive. Besides, the outcome in experiment [16] was inactive. Further, the AC50 in experiment [2] is 52.7 µM (active); in experiment [11] it was 55.7 µM (active); in experiment [18] it was 50.7 µM (active); in experiment [15], 54.1 µM (active).

Consider `CCCN(C1CCN(C(=O)C2CCNCC2)CC1)[C@@H]1CCc2ccc(OC)cc2C1`, for which the concentration at half-maximal activity (AC50) was 45.1 µM (active) in experiment [17]; 100 µM (active) in experiment [2]; 153 µM (active) in [7]; 152 µM (active) in experiment [8]; 153 µM (active) in [9]; 90.6 µM (active) in experiment [11]. Moreover, in [16], the AC50 is 157 µM (active). Besides, the outcome in experiment [1], in experiment [3], in [5], in experiment [6], in experiment [10] and in [13] was inactive. In addition, the call in experiment [18], in [14], in experiment [19] and in [15] was inactive.

On to `CCOCCOCCOCCO`, for which the outcome in [17], in experiment [1], in experiment [2], in [3], in [5] and in experiment [6] was inactive. The outcome in experiment [7], in experiment [8], in experiment [9], in experiment [20], in experiment [11] and in [13] was inactive. The outcome in experiment [18], in experiment [14], in experiment [19], in [15] and in experiment [16] was inactive.
